Laboratory results as given in PMC11062922 (Nature Chemical Biology, 2023).
Read-outs that look alike come from different tables or passages of the source.

Tests used:
[1] = tested on: PRKD2; conditions: read-out: apparent Kd, n = 1
[2] = tested on: PRKD3; conditions: read-out: apparent Kd, n = 1

## Lestaurtinib
[1]; compound concentrations:100 nM and 1000 nM (sheet 'Lestaurtinib' of Supplementary Table 1),run:Lestaurtinib_02741_R1,Plate:MR023
  potency estimated from few doses: 38.5 nM
[1]; compound concentrations:100 nM and 1000 nM (sheet 'Lestaurtinib' of Supplementary Table 1),run:Lestaurtinib_02748_R1,Plate:MR024
  potency estimated from few doses: 45.6 nM
[1]; compound concentrations:100 nM and 1000 nM (sheet 'Lestaurtinib' of Supplementary Table 1),run:Lestaurtinib_02748_R2,Plate:MR024
  potency estimated from few doses: 48.1 nM
[1]; compound concentrations:100 nM and 1000 nM (sheet 'Lestaurtinib' of Supplementary Table 1),run:Lestaurtinib_02748_R3,Plate:MR024
  potency estimated from few doses: 45.9 nM
[1]; compound concentrations:100 nM and 1000 nM (sheet 'Lestaurtinib' of Supplementary Table 1),run:Lestaurtinib_02752_R1,Plate:MR025
  potency estimated from few doses: 59.6 nM
[1]; compound concentrations:100 nM and 1000 nM (sheet 'Lestaurtinib' of Supplementary Table 1),run:Lestaurtinib_02752_R2,Plate:MR025
  potency estimated from few doses: 58 nM
[1]; compound concentrations:100 nM and 1000 nM (sheet 'Lestaurtinib' of Supplementary Table 1),run:Lestaurtinib_02752_R3,Plate:MR025
  potency estimated from few doses: 35.6 nM
[1]; compound concentrations:100 nM and 1000 nM (sheet 'Lestaurtinib' of Supplementary Table 1),run:Lestaurtinib_02765_R1,Plate:MR026
  potency estimated from few doses: 39.1 nM
[1]; compound concentrations:100 nM and 1000 nM (sheet 'Lestaurtinib' of Supplementary Table 1),run:Lestaurtinib_02765_R2,Plate:MR026
  potency estimated from few doses: 69.2 nM
[1]; compound concentrations:100 nM and 1000 nM (sheet 'Lestaurtinib' of Supplementary Table 1),run:Lestaurtinib_02765_R3,Plate:MR026
  potency estimated from few doses: 67.9 nM
[1]; compound concentrations:100 nM and 1000 nM (sheet 'Lestaurtinib' of Supplementary Table 1),run:Lestaurtinib_02766_R1,Plate:MR027
  potency estimated from few doses: 45.5 nM
[1]; compound concentrations:100 nM and 1000 nM (sheet 'Lestaurtinib' of Supplementary Table 1),run:Lestaurtinib_02766_R2,Plate:MR027
  potency estimated from few doses: 40.9 nM
[1]; compound concentrations:100 nM and 1000 nM (sheet 'Lestaurtinib' of Supplementary Table 1),run:Lestaurtinib_02768_R2,Plate:MR028
  potency estimated from few doses: 44 nM
[1]; compound concentrations:100 nM and 1000 nM (sheet 'Lestaurtinib' of Supplementary Table 1),run:Lestaurtinib_02768_R3,Plate:MR028
  potency estimated from few doses: 41.6 nM
[1]; compound concentrations:100 nM and 1000 nM (sheet 'Lestaurtinib' of Supplementary Table 1),run:Lestaurtinib_02795_R1,Plate:MR022
  potency estimated from few doses: 45 nM
[1]; compound concentrations:100 nM and 1000 nM (sheet 'Lestaurtinib' of Supplementary Table 1),run:Lestaurtinib_02795_R2,Plate:MR022
  potency estimated from few doses: 37.3 nM
[1]; compound concentrations:100 nM and 1000 nM (sheet 'Lestaurtinib' of Supplementary Table 1),run:Lestaurtinib_02802_R2,Plate:MR029
  potency estimated from few doses: 43.6 nM
[1]; compound concentrations:100 nM and 1000 nM (sheet 'Lestaurtinib' of Supplementary Table 1),run:Lestaurtinib_02802_R3,Plate:MR029
  potency estimated from few doses: 32.9 nM
[1]; compound concentrations:100 nM and 1000 nM (sheet 'Lestaurtinib' of Supplementary Table 1),run:Lestaurtinib_02896_R1,Plate:MR030
  potency estimated from few doses: 43 nM
[1]; compound concentrations:100 nM and 1000 nM (sheet 'Lestaurtinib' of Supplementary Table 1),run:Lestaurtinib_02896_R2,Plate:MR030
  potency estimated from few doses: 50.1 nM
[1]; compound concentrations:100 nM and 1000 nM (sheet 'Lestaurtinib' of Supplementary Table 1),run:Lestaurtinib_02896_R3,Plate:MR030
  potency estimated from few doses: 40.6 nM
[1]; compound concentrations:100 nM and 1000 nM (sheet 'Lestaurtinib' of Supplementary Table 1),run:Lestaurtinib_03172_R1,Plate:MR031
  potency estimated from few doses: 29.7 nM
[1]; compound concentrations:100 nM and 1000 nM (sheet 'Lestaurtinib' of Supplementary Table 1),run:Lestaurtinib_03172_R2,Plate:MR031
  potency estimated from few doses: 36 nM
[1]; compound concentrations:100 nM and 1000 nM (sheet 'Lestaurtinib' of Supplementary Table 1),run:Lestaurtinib_03172_R3,Plate:MR031
  potency estimated from few doses: 44.1 nM
[1]; compound concentrations:100 nM and 1000 nM (sheet 'Lestaurtinib' of Supplementary Table 1),run:Lestaurtinib_03252_R1,Plate:MR032
  potency estimated from few doses: 27.4 nM
[1]; compound concentrations:100 nM and 1000 nM (sheet 'Lestaurtinib' of Supplementary Table 1),run:Lestaurtinib_03252_R2,Plate:MR032
  potency estimated from few doses: 32.1 nM
[1]; compound concentrations:100 nM and 1000 nM (sheet 'Lestaurtinib' of Supplementary Table 1),run:Lestaurtinib_03260_R1,Plate:MR033
  potency estimated from few doses: 52.3 nM
[2]; compound concentrations:100 nM and 1000 nM (sheet 'Lestaurtinib' of Supplementary Table 1),run:Lestaurtinib_02339_R1,Plate:MR001
  potency estimated from few doses: 98.8 nM
[2]; compound concentrations:100 nM and 1000 nM (sheet 'Lestaurtinib' of Supplementary Table 1),run:Lestaurtinib_02339_R2,Plate:MR001
  potency estimated from few doses: 98.8 nM
[2]; compound concentrations:100 nM and 1000 nM (sheet 'Lestaurtinib' of Supplementary Table 1),run:Lestaurtinib_02364_R1,Plate:MR002
  potency estimated from few doses: 97.6 nM
[2]; compound concentrations:100 nM and 1000 nM (sheet 'Lestaurtinib' of Supplementary Table 1),run:Lestaurtinib_02364_R3,Plate:MR002
  potency estimated from few doses: 93.5 nM
[2]; compound concentrations:100 nM and 1000 nM (sheet 'Lestaurtinib' of Supplementary Table 1),run:Lestaurtinib_02367_R1,Plate:MR003
  potency estimated from few doses: 45.3 nM
[2]; compound concentrations:100 nM and 1000 nM (sheet 'Lestaurtinib' of Supplementary Table 1),run:Lestaurtinib_02367_R2,Plate:MR003
  potency estimated from few doses: 62.3 nM
[2]; compound concentrations:100 nM and 1000 nM (sheet 'Lestaurtinib' of Supplementary Table 1),run:Lestaurtinib_02367_R3,Plate:MR003
  potency estimated from few doses: 63.6 nM
[2]; compound concentrations:100 nM and 1000 nM (sheet 'Lestaurtinib' of Supplementary Table 1),run:Lestaurtinib_02381_R2,Plate:MR004
  potency estimated from few doses: 59.1 nM
[2]; compound concentrations:100 nM and 1000 nM (sheet 'Lestaurtinib' of Supplementary Table 1),run:Lestaurtinib_02407_R1,Plate:MR005
  potency estimated from few doses: 98 nM
[2]; compound concentrations:100 nM and 1000 nM (sheet 'Lestaurtinib' of Supplementary Table 1),run:Lestaurtinib_02407_R2,Plate:MR005
  potency estimated from few doses: 51.7 nM
[2]; compound concentrations:100 nM and 1000 nM (sheet 'Lestaurtinib' of Supplementary Table 1),run:Lestaurtinib_02422_R1,Plate:MR006
  potency estimated from few doses: 76.7 nM
[2]; compound concentrations:100 nM and 1000 nM (sheet 'Lestaurtinib' of Supplementary Table 1),run:Lestaurtinib_02422_R2,Plate:MR006
  potency estimated from few doses: 42 nM
[2]; compound concentrations:100 nM and 1000 nM (sheet 'Lestaurtinib' of Supplementary Table 1),run:Lestaurtinib_02422_R3,Plate:MR006
  potency estimated from few doses: 81.8 nM
[2]; compound concentrations:100 nM and 1000 nM (sheet 'Lestaurtinib' of Supplementary Table 1),run:Lestaurtinib_02437_R1,Plate:MR007
  potency estimated from few doses: 84 nM
[2]; compound concentrations:100 nM and 1000 nM (sheet 'Lestaurtinib' of Supplementary Table 1),run:Lestaurtinib_02437_R3,Plate:MR007
  potency estimated from few doses: 5.38 nM
